The other results are listed elsewhere or left out. A number with no mark means an inactive call. The source made the active and inactive calls. Unless noted, no stated cut-off is given here; in the data, active means activation above about 8.9%; inactive means the rest.
Tests used:
[1] = system: HIV-1 integrase (multimerization); assay: HIV-1 IN multimer formation enhancers, counter-screen for LEDGF/p75 integration inhibitor project, biochemical, TR-FRET (AID 1053131); conditions: TR-FRET HIV-1 integrase multimerization, at 7.7 µM, stronger effect = higher value
[2] = TR-FRET optical interference artefacts, confirmation, artefact control for LEDGF/p75-dependent integration inhibitor project, biochemical, HIV-1 IN multimerization (AID 1053135;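 active means inhibition above the mean over all tested compounds plus 3 SD, which no compound reached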;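 further: 0% = integrase with antibodies and DMSO and 100% = antibodies without integrase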); conditions: TR-FRET optical interference counterscreen, at 7.7 µM, stronger effect = higher value
[3] = system: HIV-1 integrase / human LEDGF/p75 complex; assay: inhibitors of HIV-1 IN-LEDGF/p75 DNA integration, confirmation, biochemical, TR-FRET (AID 1053136; in the data active means inhibition above about 14%); conditions: TR-FRET LEDGF/p75-dependent HIV-1 integration, at 3.7 µM, stronger effect = higher value
[4] = molecular target: Glutathione S-transferase omega-1 (Homo sapiens) (UniProt P78417); assay: GSTO1 inhibitor hit confirmation, counter-screen for RBBP9 inhibitor project, biochemical, fluorescence polarization, triplicate (AID 2176;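 active means inhibition above the primary screen's cutoff, its mean inhibition plus 3 SD, cut at about 35% in these data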;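 further: loss of polarization as inhibitors block binding of rhodamine sulfonate ester activity probe; 0% = GSTO1 with DMSO and 100% = wells lacking GSTO1 enzyme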); conditions: recombinant GSTO1, probe fluorescence polarization; at 5.96 µM; stronger effect = higher value
Glutathione S-transferase omega-1 (Homo sapiens), sequence (P78417 whole entry, looked up): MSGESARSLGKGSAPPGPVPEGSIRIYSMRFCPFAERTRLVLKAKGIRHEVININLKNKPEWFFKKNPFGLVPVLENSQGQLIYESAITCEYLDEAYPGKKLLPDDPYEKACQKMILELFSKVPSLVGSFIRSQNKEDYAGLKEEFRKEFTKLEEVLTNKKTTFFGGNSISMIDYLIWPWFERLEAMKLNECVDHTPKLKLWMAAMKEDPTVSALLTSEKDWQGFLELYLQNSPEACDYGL

In the case of `COc1ccccc1-c1cc(C(=O)NCCCn2ccnc2)no1`, the activation [1] is reported as 1.02%, the inhibition [2] is reported as -3.78% and the inhibition [3] is reported as -0.05%.

Compound `COc1cc(/C=C2\CCCc3c2nc2ccccc2c3C(=O)O)cc(Cl)c1O` has an activation [1] of -1.15%, an inhibition [2] of 5.85% and an inhibition [3] of -2.25%.

In the case of `O=C(c1cccc(C(F)(F)F)c1)N1CC[C@H]2[C@H](CCCN2Cc2cc(F)cc(F)c2)C1`, the activation [1] is reported as 0.05%, the inhibition [2] is reported as -0.14% and the inhibition [3] is reported as -8.63%.

Compound `CSc1nc(N)c(C#N)c(-c2ccccc2Cl)c1C#N` has an activation [1] of -0.67%, an inhibition [2] of 3.41% and an inhibition [3] of 0.36%.

`O=C1OC(/C=C/c2ccccc2)=NC/1=C/c1ccco1` gave an activation [1] of -0.93%, an inhibition [2] of 4.71% and an inhibition [3] of -2.29%.

`CCN(CC)CCOc1ccc2c(c1)C(=NNC(=O)c1ccccn1)c1cc(OCCN(CC)CC)ccc1-2` showed an activation [1] of 2.34%, an inhibition [2] of -8.61% and an inhibition [3] of 6.51%.

In the case of `CCOC(=O)c1ccc(NC(=O)CSc2ncccn2)cc1`, the activation [1] is reported as -0.25%, the inhibition [2] is reported as 1.28% and the inhibition [3] is reported as -6.96%.

With `O=C(O)c1ccc(NN=CC2=C(N3CCOCC3)/C(=C/c3ccccc3)CC2)cc1` the activation [1] was 3.07%, the inhibition [2] was -10.9% and the inhibition [3] was 16.6% (active).

In the case of `CC(=O)c1nc2ccccc2n1Cc1ccccc1`, the activation [1] is reported as -0.46%, the inhibition [2] is reported as 2.34% and the inhibition [3] is reported as -4.4%.

Compound `Cc1ccc(C(=O)N2CCCc3ccccc32)c(Cl)c1` has an activation [1] of -0.4%, an inhibition [2] of 2.02% and an inhibition [3] of 1.35%.

With `COc1cc(NC(=O)COC(=O)c2ccc([N+](=O)[O-])s2)cc(OC)c1OC` the activation [1] was -0.28%, the inhibition [2] was 1.01% and the inhibition [3] was 51.5% (active).

With `O=C(COC(=O)CCC(=O)c1cccs1)NCc1ccco1` the activation [1] was 11.5% (active), the inhibition [2] was -58.1% and the inhibition [3] was 19.2% (active).

For `C=CCn1c2ccccc2c2nnc(SCc3[nH]c(=O)[nH]c3C(=O)CCCCC(=O)OCC)nc21`, the activation [1] was -0.48%, the inhibition [2] was 2.45% and the inhibition [3] was 24% (active).

Compound `O=C(NC1CCCCC1)N1CCc2[nH]c3ccccc3c2C1` has an activation [1] of 1.36%, an inhibition [2] of -6.83% and an inhibition [3] of 2.35%.

`Cc1ccc(C(=O)OC(C)CN2CCOCC2)cc1` (stereo not drawn) showed an activation [1] of 0.25%, an inhibition [2] of -1.23% and an inhibition [3] of -2.32%.

For `O=C(O)CCC(=O)Nc1ccc(N2CCOCC2)cc1`, the activation [1] was 0.12%, the inhibition [2] was -0.6% and the inhibition [3] was 1.39%.

Compound `Cc1cc(SCC(=O)NCCN2C(=O)CSC2=O)nc2ccccc12` has an activation [1] of 0.99%, an inhibition [2] of -4.97% and an inhibition [3] of 1.78%.

For `C[C@H]([C@@H](O)[C@@H](O)[C@@H](C)C(C)(C)C)[C@H]1CC[C@H]2C3CC[C@H]4C[C@H](OS(=O)(=O)O)[C@@H](OS(=O)(=O)O)C[C@]4(C)[C@H]3CC[C@]12C` (stereo partly drawn), the activation [1] was -1.87%, the inhibition [2] was 6.58% and the inhibition [3] was 32.4% (active).

Work on `COc1cc(-c2nnc(NC(=O)CS(=O)(=O)c3ccc(Cl)cc3)o2)cc(OC)c1OC` yielded an activation [1] of 0.46%, an inhibition [2] of -2.3% and an inhibition [3] of 4.63%.

For `COc1c(O)cc2oc(-c3ccc(O)c(O)c3)cc(=O)c2c1O`, the activation [1] was 16.2% (active), the inhibition [2] was -81.9% and the inhibition [3] was 89.6% (active).

Work on `COc1ccc(NC(=O)C(NC(C)=O)C(=O)NCc2ccccc2Cl)cc1` (stereo not drawn) yielded an activation [1] of -0.36%, an inhibition [2] of 1.86% and an inhibition [3] of 2.33%.

For `Cc1cc(C)c2nc(-c3ccco3)cc(C(=O)O)c2c1`, the activation [1] was 2.58%, the inhibition [2] was -12.9% and the inhibition [3] was 63.6% (active).

For `O=C(Nc1nnc(-c2ccco2)o1)c1ccc(S(=O)(=O)N2CCOCC2)cc1`, the activation [1] was 0.8%, the inhibition [2] was -4.01% and the inhibition [3] was -5.04%.

For `Oc1cc(O)c2c(c1)OC(c1ccc(O)c(O)c1)C(O)C2` (stereo not drawn), the activation [1] was 10.4% (active), the inhibition [2] was -52.5% and the inhibition [3] was -0.79%.

Compound `CN(Cc1ccc(F)cc1)C(=O)CN1C(=O)c2ccccc2S1(=O)=O` has an activation [1] of -1.2%, an inhibition [2] of 4.33% and an inhibition [3] of -12.2%.

With `Oc1c(CN2CCOCC2)ccc(CN2CCOCC2)c1O` the activation [1] was -0.48%, the inhibition [2] was 1.64% and the inhibition [3] was 15.7% (active).

For `Cc1ccc(C(=O)NC(=S)Nc2ccc3[nH]c(=O)[nH]c3c2)cc1C`, the activation [1] was -3.75%, the inhibition [2] was 19% and the inhibition [3] was 14.8% (active).

With `CCc1cc2cc(OC)ccc2nc1SCC(=O)Nc1cc(OC)c(OC)cc1C(=O)O` the activation [1] was -3.01%, the inhibition [2] was 15.3% and the inhibition [3] was 5.77%.

Compound `Cn1c(SCc2nc3ccccc3s2)nnc1-c1ccc2c(c1)OCO2` has an activation [1] of 0.47%, an inhibition [2] of -2.33% and an inhibition [3] of -2.11%.

Compound `CN(C)c1ccc(C(CC(=O)O)C(=O)O)cc1` (stereo not drawn) has an activation [1] of 3.35%, an inhibition [2] of -16.9% and an inhibition [3] of 0.73%.

For `CCOC(=O)c1c(C)oc2cc(Sc3ccccc3)c(O)c(O)c12`, the inhibition [4] was 5.29%, the activation [1] was 0.78% and the inhibition [2] was -2.84%. The inhibition [3] was -5.02%.

For `COc1ccc(S(=O)(=O)/N=C2\C=C(NS(=O)(=O)c3ccccc3)C(=O)c3ccccc32)cc1`, the inhibition [4] was 72.9% (active), the activation [1] was -2.79% and the inhibition [2] was 10%. The inhibition [3] was 5.95%.
